Test results from PubChem BioAssay (Tox21).
Values without a mark were called inactive. Inconclusive results are not listed. Where a call stands in place of a potency, no number is given. Activity calls are given as the source filed them. Unless noted, the call rests on the fitted dose curve; in most records, active means well fitted curve in the direction sought with a large enough effect in the repeat runs; inconclusive means weak or mixed curves; inactive means no such curve, though single readings can be large; an effect the other way counts as inactive or inconclusive.

Columns and labels:
[1] = qHTS assay to test for compound auto fluorescence at 535 nm (green) in HEK293 cells (AID 720680)
[2] = qHTS assay to test for compound auto fluorescence at 460 nm (blue) in HEK293 cell free culture (AID 720681)
Summary of the method: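 Compounds were added to cell-free DMEM with 10% FBS and fluorescence read directly. The blue channel used 405 nm excitation and 460 nm emission, with triamterene as the reference fluorophore.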

[3] = qHTS assay to test for compound auto fluorescence at 535 nm (green) in HEK293 cell free culture (AID 720682)
Summary of the method: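 Intrinsic compound fluorescence is measured in culture medium containing 10% FBS, with excitation at 485 nm and detection at 535 nm, referenced to fluorescein.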

[4] = qHTS assay to test for compound auto fluorescence at 590 nm (red) in HEK293 cell free culture (AID 720683)
Summary of the method: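 Cell-free wells of DMEM with 10% FBS received compound, and intrinsic fluorescence was read at excitation/emission 540/590 nm. Values expressed as equivalence to Rose Bengal sodium.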

[5] = qHTS assay to test for compound auto fluorescence at 590 nm (red) in HepG2 cell free culture (AID 720684)
Summary of the method: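 Compound was pinned into wells holding MEM with 10% FBS and no cells, and red fluorescence was read at Ex/Em 540/590 nm. Signal is expressed as auto fluorescence equivalency relative to Rose Bengal sodium.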

[6] = qHTS assay to test for compound auto fluorescence at 460 nm (blue) in HepG2 cell free culture (AID 720685)
Summary of the method: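 Compound (23 nL) or DMSO pinned into cell-free MEM with 10% FBS; blue fluorescence read at 405/460 nm excitation/emission, expressed as auto-fluorescence equivalency to triamterene.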

[7] = qHTS assay to test for compound auto fluorescence at 535 nm (green) in HepG2 cell free culture (AID 720686)
[8] = qHTS assay to test for compound auto fluorescence at 460 nm (blue) in HepG2 cells (AID 720687)
Summary of the method: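 HepG2 cells in MEM with 10% FBS, attached overnight at 37 C, were exposed to compound or DMSO for 1 hr at 37 C, 5% CO2. Blue fluorescence was read at 405/460 nm, with triamterene as reference fluorophore.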

[9] = qHTS assay to identify small molecule antagonists of the glucocorticoid receptor (GR) signaling pathway - cell viability counter screen (AID 720693); further: nearly all actives have a fitted effect of over 55% in size
[10] = qHTS assay for identifying genotoxic compounds that show differential cytotoxicity against isogenic chicken DT40 cell lines with known DNA damage response pathways - wild type cell line (AID 743012); further: nearly all actives have a fitted effect of over 60% in size; further: potency means the concentration at half of the fitted maximal effect
Summary of the method: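 Using parental DT40 (300 cells/well), compounds delivered in DMSO incubate 40 h at 37 C/5% CO2. CellTiter-Glo reagent then stands 30 min at room temperature, and luminescence gives cell viability.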

[11] = qHTS assay for identifying genotoxic compounds that show differential cytotoxicity against isogenic chicken DT40 cell lines with known DNA damage response pathways - Rev3 mutant cell line (AID 743014); further: nearly all actives have a fitted effect of over 55% in size; further: potency means the concentration at half of the fitted maximal effect
[12] = qHTS assay for identifying genotoxic compounds that show differential cytotoxicity against isogenic chicken DT40 cell lines with known DNA damage response pathways - Rad54/Ku70 mutant cell line (AID 743015); further: nearly all actives have a fitted effect of over 60% in size; further: potency means the concentration at half of the fitted maximal effect
[13] = qHTS assay to identify small molecule antagonists of the androgen receptor (AR) signaling pathway - cell viability counter screen (AID 743033; further: nearly all actives have a fitted effect of over 45% in size)
[14] = qHTS assay to identify small molecule antagonists of the androgen receptor (AR) signaling pathway using the MDA cell line - cell viability counter screen (AID 743041; further: nearly all actives have a fitted effect of over 45% in size; further: potency means the concentration at half of the fitted maximal effect)
Summary of the method: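 MDA-kb2 AR-luc cells (MMTV-luciferase, AR/GR responsive) treated with compounds plus R1881 agonist for 16 h at 37C. CellTiter-Fluor added at 15.5 h; fluorescence read after 30 min in the same wells.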

[15] = qHTS assay to identify small molecule antagonists of the thyroid receptor (TR) signaling pathway - cell viability counter screen (AID 743064); further: nearly all actives have a fitted effect of over 50% in size; further: potency means the concentration at half of the fitted maximal effect
Summary of the method: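 Same-well viability check: GH3.TRE-Luc cells stimulated with 1 nM T3 alongside test compound for 23.5 h, followed by CellTiter-Fluor fluorescence.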

[16] = molecular target: Androgen receptor (Homo sapiens) (UniProt P10275); assay: qHTS assay to identify small molecule antagonists of the androgen receptor (AR) signaling pathway (AID 743035; active means well fitted inhibition curve with a large enough effect in the signal ratio in the repeat runs, not every such curve was filed as active; the % refers to the signal ratio)
Chain of Androgen receptor (Homo sapiens) (P10275 whole entry, looked up): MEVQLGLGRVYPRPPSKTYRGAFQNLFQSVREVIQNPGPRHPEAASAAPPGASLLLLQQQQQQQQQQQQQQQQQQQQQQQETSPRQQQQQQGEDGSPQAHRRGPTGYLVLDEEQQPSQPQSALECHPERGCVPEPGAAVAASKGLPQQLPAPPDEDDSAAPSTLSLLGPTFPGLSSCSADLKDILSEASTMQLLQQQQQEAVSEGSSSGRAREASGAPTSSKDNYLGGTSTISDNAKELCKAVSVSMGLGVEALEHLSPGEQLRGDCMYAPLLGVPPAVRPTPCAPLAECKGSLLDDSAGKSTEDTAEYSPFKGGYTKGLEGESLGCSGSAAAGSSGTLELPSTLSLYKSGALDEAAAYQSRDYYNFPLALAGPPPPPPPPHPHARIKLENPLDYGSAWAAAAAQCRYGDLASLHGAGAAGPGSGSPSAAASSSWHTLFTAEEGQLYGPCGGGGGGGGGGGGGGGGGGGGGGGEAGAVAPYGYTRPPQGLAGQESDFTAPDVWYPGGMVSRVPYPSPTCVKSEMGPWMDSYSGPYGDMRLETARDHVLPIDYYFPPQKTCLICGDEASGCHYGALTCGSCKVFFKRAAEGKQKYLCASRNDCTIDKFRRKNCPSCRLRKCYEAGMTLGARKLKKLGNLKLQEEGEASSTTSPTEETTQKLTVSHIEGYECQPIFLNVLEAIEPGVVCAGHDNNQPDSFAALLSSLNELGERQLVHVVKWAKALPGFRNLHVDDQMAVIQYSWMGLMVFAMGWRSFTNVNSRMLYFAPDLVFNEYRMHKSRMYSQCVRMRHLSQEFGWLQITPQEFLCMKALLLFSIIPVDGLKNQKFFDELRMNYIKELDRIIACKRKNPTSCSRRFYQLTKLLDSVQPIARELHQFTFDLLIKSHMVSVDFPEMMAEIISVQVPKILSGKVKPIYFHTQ
Summary of the method: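 Using qHTS, AR-UAS-bla GripTite HEK293 cells received compound, then R1881, and were cultured 16 h at 37C/5% CO2 before a 2 h room-temperature LiveBLAzer B/G FRET substrate step and fluorescence measurement.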

[17] = molecular target: Androgen receptor (Homo sapiens) (UniProt P10275); assay: qHTS assay to identify small molecule agonists of the androgen receptor (AR) signaling pathway using the MDA cell line (AID 743040; further: nearly all actives have a fitted effect of over 20% in size)
Summary of the method: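 MDA-kb2 breast carcinoma cells carrying MMTV-luciferase (responsive to AR and GR), plated 5 h then treated 16 h with compounds at 37C, 0% CO2. Read-out was ONE-Glo luminescence after 30 min at room temperature.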

[18] = molecular target: Androgen receptor (Homo sapiens) (UniProt P10275); assay: qHTS assay to identify small molecule antagonists of the androgen receptor (AR) signaling pathway using the MDA cell line (AID 743042; further: nearly all actives have a fitted effect of over 55% in size)
Summary of the method: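 MDA-kb2 breast carcinoma cells carrying MMTV-luciferase (AR/GR responsive) were co-treated with compounds and the agonist R1881 for 16 h at 37C. Inhibition read as ONE-Glo luminescence; CellTiter-Fluor fluorescence measured in parallel for cytotoxicity.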

## CO[C@H]1O[C@H](CO)[C@@H](O)[C@H](O)[C@H]1O
[1]
  outcome: inactive
[2]
  Potency: inactive
[3]
  outcome: inactive
[4]
  outcome: inactive
[5]
  outcome: inactive
[6]
  Potency: inactive
[7]
  outcome: inactive
[8]
  Potency: inactive
[9]
  Potency: inactive
[10]
  Potency: inactive
[11]
  Potency: inactive
[12]
  Potency: inactive
[13]
  Potency: inactive
[14]
  Potency: inactive
[15]
  Potency: inactive

## C(=C\c1ccccc1)/CN1CCN(C(c2ccccc2)c2ccccc2)CC1
[1]
  fluorescence, % of fluorescein: 0.011% [at 18.6 µM]
[2]
  fluorescence, % of fluorescent control: 0.0548% [at 18.6 µM]
[3]
  activity change: -0.0228% [at 18.6 µM]
[4]
  fluorescence, % of fluorescent control: -0.0283% [at 18.6 µM]
[5]
  fluorescence, % of Rose Bengal: -0.312% [at 18.6 µM]
[6]
  fluorescence, % of fluorescent control: 0.108% [at 18.6 µM]
[7]
  fluorescence, % of fluorescein control: 0.012% [at 18.6 µM]
[8]
  fluorescence, % of fluorescent control: 0.0775% [at 18.6 µM]
[9]
  Potency: inactive
[11]
  Potency: inactive
[13]
  Potency: inactive
[15]
  Potency: 12.7 µM (active)

## CC(C)(O)c1ccccc1CC[C@@H](SCC1(CC(=O)O)CC1)c1cccc(/C=C/c2ccc3ccc(Cl)cc3n2)c1
[1]
  outcome: inactive
[2]
  Potency: inactive
[3]
  outcome: inactive
[4]
  outcome: inactive
[5]
  outcome: inactive
[6]
  Potency: inactive
[7]
  outcome: inactive
[8]
  Potency: inactive
[10]
  Potency: inactive
[11]
  Potency: inactive
[13]
  Potency: inactive
[16]
  Potency: inactive
[14]
  Potency: inactive

## COc1cc2[nH]c(=O)[nH]c(=O)c2cc1OC
[1]
  fluorescence, % of fluorescein: 0.0875% [at 18.6 µM]
[2]
  fluorescence, % of fluorescent control: 0.0899% [at 18.6 µM]
[3]
  activity change: 0.0939% [at 18.6 µM]
[4]
  fluorescence, % of fluorescent control: 0.224% [at 18.6 µM]
[5]
  fluorescence, % of Rose Bengal: 0.0628% [at 18.6 µM]
[6]
  fluorescence, % of fluorescent control: -0.0173% [at 18.6 µM]
[7]
  fluorescence, % of fluorescein control: -0.0155% [at 18.6 µM]
[8]
  fluorescence, % of fluorescent control: 0.0151% [at 18.6 µM]
[9]
  Potency: inactive
[10]
  Potency: inactive
[11]
  Potency: inactive
[12]
  Potency: inactive
[14]
  Potency: inactive
[15]
  Potency: inactive

## CC(=O)CC(c1ccc([N+](=O)[O-])cc1)c1c(O)c2ccccc2oc1=O (stereo not drawn)
[1]
  fluorescence, % of fluorescein: 0.0049% [at 18.6 µM]
[2]
  fluorescence, % of fluorescent control: -0.0081% [at 18.6 µM]
[3]
  activity change: 0.0438% [at 18.6 µM]
[4]
  fluorescence, % of fluorescent control: -0.0043% [at 18.6 µM]
[5]
  fluorescence, % of Rose Bengal: 0.571% [at 18.6 µM]
[6]
  fluorescence, % of fluorescent control: -0.0473% [at 18.6 µM]
[7]
  fluorescence, % of fluorescein control: 0.0092% [at 18.6 µM]
[8]
  fluorescence, % of fluorescent control: -0.107% [at 18.6 µM]
[9]
  Potency: inactive
[10]
  Potency: inactive
[11]
  Potency: inactive
[12]
  Potency: inactive
[13]
  Potency: inactive
[14]
  Potency: inactive

## CNC(=O)N(c1ccccc1)c1ccccc1
[1]
  outcome: inactive
[2]
  Potency: inactive
[3]
  outcome: inactive
[4]
  outcome: inactive
[5]
  outcome: inactive
[6]
  Potency: inactive
[7]
  outcome: inactive
[8]
  Potency: inactive
[9]
  Potency: inactive
[10]
  Potency: inactive
[12]
  Potency: inactive
[13]
  Potency: inactive
[16]
  Potency: inactive
[14]
  Potency: inactive
[15]
  Potency: inactive

## O=C(O)c1cccnc1C(=O)O
[1]
  outcome: inactive
[2]
  Potency: inactive
[3]
  outcome: inactive
[4]
  outcome: inactive
[5]
  outcome: inactive
[6]
  Potency: inactive
[7]
  outcome: inactive
[8]
  Potency: inactive
[9]
  Potency: inactive
[10]
  Potency: inactive
[11]
  Potency: inactive
[12]
  Potency: inactive
[13]
  Potency: inactive
[14]
  Potency: inactive
[15]
  Potency: inactive

## CC(=N\O)/C(C)=N/O
[1]
  outcome: inactive
[2]
  Potency: inactive
[3]
  outcome: inactive
[4]
  outcome: inactive
[5]
  outcome: inactive
[6]
  Potency: inactive
[7]
  outcome: inactive
[8]
  Potency: inactive
[9]
  Potency: inactive
[13]
  Potency: inactive
[14]
  Potency: inactive
[15]
  Potency: inactive

## Cc1ccc(Nc2nccc(N(C)c3ccc4c(C)n(C)nc4c3)n2)cc1S(N)(=O)=O
[1]
  outcome: inactive
[2]
  Potency: inactive
[3]
  outcome: inactive
[4]
  outcome: inactive
[5]
  outcome: inactive
[6]
  Potency: inactive
[7]
  outcome: inactive
[8]
  Potency: inactive
[10]
  Potency: 9.44 µM (active)
[11]
  Potency: 11.9 µM (active)
[13]
  Potency: inactive
[17]
  Potency: inactive
[15]
  Potency: inactive

## O=C(CS)OCCOC(=O)CS
[1]
  outcome: inactive
[2]
  Potency: inactive
[3]
  outcome: inactive
[4]
  outcome: inactive
[5]
  outcome: inactive
[6]
  Potency: inactive
[7]
  outcome: inactive
[8]
  Potency: inactive
[9]
  Potency: inactive
[11]
  Potency: 68.6 µM (active)
[13]
  Potency: inactive
[14]
  Potency: inactive
[15]
  Potency: inactive

## CC1=NN(c2ccc(C(=O)O)cc2)C(=O)C1
[1]
  outcome: inactive
[2]
  Potency: inactive
[3]
  outcome: inactive
[4]
  outcome: inactive
[5]
  outcome: inactive
[6]
  Potency: inactive
[7]
  outcome: inactive
[8]
  Potency: inactive
[9]
  Potency: inactive
[10]
  Potency: inactive
[11]
  Potency: inactive
[12]
  Potency: inactive
[13]
  Potency: inactive
[14]
  Potency: inactive
[18]
  Potency: inactive
[15]
  Potency: inactive

## Cc1cc2nc3ccc(=[N+](C)C)cc-3sc2cc1N
[1]
  outcome: inactive
[2]
  Potency: inactive
[3]
  outcome: inactive
[4]
  outcome: inactive
[5]
  outcome: inactive
[6]
  Potency: inactive
[7]
  outcome: inactive
[8]
  Potency: inactive
[10]
  Potency: 0.596 µM (active)
[11]
  Potency: 2.11 µM (active)
[12]
  Potency: 0.596 µM (active)
[14]
  Potency: 8.41 µM (active)
[15]
  Potency: 26.6 µM (active)

## O=C(Nc1ccccc1)Nc1ccccc1
[1]
  outcome: inactive
[2]
  Potency: inactive
[3]
  outcome: inactive
[4]
  outcome: inactive
[5]
  outcome: inactive
[6]
  Potency: inactive
[7]
  outcome: inactive
[8]
  Potency: inactive
[9]
  Potency: inactive
[11]
  Potency: 48.8 µM (active)
[14]
  Potency: inactive
[15]
  Potency: inactive

## CCCCN(CCCC)C(=S)SSC(=S)N(CCCC)CCCC
[1]
  outcome: inactive
[2]
  Potency: inactive
[3]
  outcome: inactive
[4]
  outcome: inactive
[5]
  outcome: inactive
[6]
  Potency: inactive
[7]
  outcome: inactive
[8]
  Potency: inactive
[11]
  Potency: inactive
[14]
  Potency: inactive

## c1cnc2c(n1)CCCC2
[1]
  outcome: inactive
[2]
  Potency: inactive
[3]
  outcome: inactive
[4]
  outcome: inactive
[5]
  outcome: inactive
[6]
  Potency: inactive
[7]
  outcome: inactive
[8]
  Potency: inactive
[9]
  Potency: inactive
[10]
  Potency: inactive
[11]
  Potency: inactive
[13]
  Potency: inactive
[16]
  Potency: inactive
[17]
  Potency: inactive
[14]
  Potency: inactive
[15]
  Potency: inactive
